Assay outcomes as filed in PubChem BioAssay.
The list is not random: actives were taken first. Their share in the collection is about 19%.
TDP1 cell CPT: DT40-hTDP1 cell growth loss with CPT; chicken DT40 Tdp1-/-;hTDP1 cells + 20 nM CPT, ATP luminescence, 48 h; Potency, µM (doses to about 46.2 µM), for inactives: at the highest dose activity change, negative = growth inhibition, usual class: inhibitors; 420,000 tested, 12% active; AID 686979; also: potency is read from the fitted curve at half-maximal effect; nearly all actives have a fitted effect of over 55% in size
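Chicken DT40 Tdp1-/- cells complemented with human TDP1, 400 cells/well, exposed to compounds plus 20 nM camptothecin for at least 48 h at 37 C; viability read as ATP content by CellTiter-Glo luminescence.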
TDP1 cell noCPT: qHTS for Inhibitors of human tyrosyl-DNA phosphodiesterase 1 (TDP1): qHTS in cells in absence of CPT; DT40 Tdp1-/- hTDP1 cells, no CPT, ATP luminescence, 48 h; Potency, µM (titrated, usually from 46.2 µM), for the others: at the top dose activity change, negative = growth inhibition, most hits filed as inhibitors; 420,000 tested, 15% active; AID 686978, 2013; also: potency is read from the fitted curve at half-maximal effect; nearly all actives have a fitted effect of over 55% in size
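Stably hTDP1-transfected Tdp1-null chicken DT40 cells were treated with library compounds minus camptothecin and grown for at least 48 hr at 37 °C, after which cellular ATP was quantified by luminescence.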
IL1B secr inh: inhibitors of inflammasome signaling (IL-1 beta secretion); THP-1 LPS/ATP IL-1B secretion, AlphaLISA, 16 h; hits give low values; activity change, % at 57.5 µM; 360,000 tested, 4.7% active; in the data active = activity change below about -50%; inconclusive = mostly about -30% to -49%
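Secreted IL-1B measured by AlphaLISA bead assay after 16 h compound exposure of THP-1 cells; compounds (final up to 57.5 uM) added 1 h before LPS (250 ng/mL) and ATP (1.25 mM) stimulation; lower signal means less secretion.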
HT1080 IDH1KD tx: kills HT-1080 cells with IDH1 knockdown | HT-1080 IDH1 knockdown viability, ATP luminescence, 48 h | 360,000 tested, 2% active | AID 686971 | Potency, µM (series often up to 46.1 µM), without a hit: at the highest dose activity, negative = toxicity, usual class: cytotoxic;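 also: potency is read from the fitted curve at half-maximal effect; 0% = DMSO wells and -100% = cell-free medium wells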
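HT-1080-IDH1KD cells (IDH1 knocked down), 750/well in RPMI with 5% FBS, treated with compound 48 h at 37 degrees C. Viability by CellTiter-Glo luminescence, normalised to DMSO and no-cell wells; concentration-response curves classed.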
HT1080-NT tox: kills 2HG-producing HT-1080-NT fibrosarcoma cells; HT-1080-NT fibrosarcoma viability, CellTiter-Glo ATP luminescence, 48 h; Potency, µM (series often up to 46.1 µM), for inactives: top-dose activity, negative = less viability, hits mostly cytotoxic; 360,000 tested, 1.6% active;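 also: NT is the 2HG producing partner of a matched IDH1 knockdown line; potency is read from the fitted curve at half-maximal effect; 0% = DMSO-treated cells and -100% = media-only wells without cells; nearly all actives have a fitted effect of over 55% in size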
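Luminescent CellTiter-Glo readout after 48 hours of compound exposure at 37 degrees C defined viability of HT-1080-NT cells. Activity was normalized to DMSO wells and cell-free media wells; concentration-response curves were fitted and assigned curve classes.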
The depositor's hits bear a star; [ ] = dose if it differs, or a comment. Unless noted, calls follow the shape of the dose curve; as a rule, active = well fitted curve in the direction sought with a large enough effect; inconclusive = small, poorly fitted or top-dose-only effect, or another doubt; inactive = no such curve, though single readings can be large; an effect the other way counts as inactive or inconclusive. Unless noted, % is scaled to controls: 0 for no effect and ±100 for the full control effect.

For Cc1ccc2[nH]c(C(F)(F)F)cc(=O)c2c1 the results were TDP1 cell CPT inconclusive, TDP1 cell noCPT 11.6µM*, HT1080 IDH1KD tx inconclusive and HT1080-NT tox -25.3%.
Cc1ccc(C2=Nc3ccc(Br)cc3C(c3ccncc3)=NN2)cc1 was read as TDP1 cell CPT inconclusive, TDP1 cell noCPT -28.3%, IL1B secr inh -148.8*, HT1080 IDH1KD tx inconclusive and HT1080-NT tox -8.5%.
`O=C(Nc1nc(-c2ccccn2)cs1)c1ccccc1-n1cnnn1` gave TDP1 cell CPT 2.59µM*, TDP1 cell noCPT inconclusive, IL1B secr inh 185.0, HT1080 IDH1KD tx inconclusive and HT1080-NT tox inconclusive.
COc1ccc(N2CC(C)Cn3c2nc2c3c(=O)n(Cc3ccc(C)cc3)c(=O)n2C)c(OC)c1 (centres undefined) was read as TDP1 cell CPT inconclusive, TDP1 cell noCPT 16.4µM*, IL1B secr inh inconclusive, HT1080 IDH1KD tx 0.6% and HT1080-NT tox 0.0%.
`CC(=O)c1sc(NC(=O)COc2ccccc2)nc1C` gave TDP1 cell CPT 0.0%, TDP1 cell noCPT 1.7%, IL1B secr inh -15.6, HT1080 IDH1KD tx 1.6% and HT1080-NT tox 1.3%.
Screening CCOC(=O)c1sc2ncnc(NCC(c3cccs3)N(C)C)c2c1C (centres undefined) returned TDP1 cell CPT 29.1µM*, TDP1 cell noCPT inconclusive, IL1B secr inh 2.8, HT1080 IDH1KD tx -13.0% and HT1080-NT tox -19.6%.
`COc1ccc(-c2cc(C(=O)NCCCn3ccnc3)c3ccccc3n2)c(OC)c1` gave TDP1 cell CPT 2.0%, TDP1 cell noCPT -23.8%, IL1B secr inh -4.4, HT1080 IDH1KD tx -2.8% and HT1080-NT tox -17.6%.
`COc1ccc(-c2cnc(C)o2)cc1S(=O)(=O)Nc1ccc(C)c(N(C)C)c1` gave TDP1 cell CPT 3.3% and TDP1 cell noCPT -8.5%.
For CCOC(=O)N/N=C(C)/C=C/c1ccccc1 the results were TDP1 cell CPT 0.366µM*, TDP1 cell noCPT 0.082µM*, IL1B secr inh -2.9, HT1080 IDH1KD tx 12.4% and HT1080-NT tox 1.8%.
Screening Cc1ccc(-n2c(=O)[nH]c3cc(C(=O)NCc4ccccc4)ccc3c2=O)cc1 returned TDP1 cell CPT -8.0% and TDP1 cell noCPT -4.1%.
For CC1(c2ccccc2Cl)NC(=O)N(CC(=O)Nc2ccc(N3CCCCC3)cc2)C1=O (centres undefined) the results were TDP1 cell CPT inconclusive, TDP1 cell noCPT 20.6µM*, IL1B secr inh -10.8, HT1080 IDH1KD tx -10.1% and HT1080-NT tox 0.7%.
COc1ccc(-c2nc3c(c(SCc4cc(C)ccc4C)n2)Cc2c(CO)cnc(C)c2O3)cc1 was read as TDP1 cell CPT -3.7% and TDP1 cell noCPT -2.1%.
`O=C(COc1ccc(Br)cc1CO)N1CCCc2ccccc21` gave TDP1 cell CPT -5.5%, TDP1 cell noCPT 25.9µM*, IL1B secr inh -10.9, HT1080 IDH1KD tx 0.4% and HT1080-NT tox -6.3%.
`O=C(CSc1ccccc1)NCc1ccc2c(c1)CCN2C(=O)c1ccccc1` gave TDP1 cell CPT 5.6% and TDP1 cell noCPT -18.8%.
`COC(=O)COc1ccc(S(=O)(=O)Nc2ccc3c(c2)OCCO3)cc1C` gave TDP1 cell CPT inconclusive, TDP1 cell noCPT inconclusive, IL1B secr inh -73.4*, HT1080 IDH1KD tx 0.0% and HT1080-NT tox -2.9%.
For Cc1ccc(C(=O)NC2CCN(CC(=O)NCc3cccs3)CC2)cc1 the results were TDP1 cell CPT -2.5%, TDP1 cell noCPT 17.4%, IL1B secr inh 0.0, HT1080 IDH1KD tx 5.4% and HT1080-NT tox 13.4%.
`Cc1ccccc1Cn1c2ccccc2c2cnn(CC(=O)NCc3cccc(Cl)c3)c(=O)c21` gave TDP1 cell CPT 14.6µM* and TDP1 cell noCPT -103.4%.
For Cc1nn(C)c2c1c(-c1ccccc1)cc(=O)n2Cc1ccccc1F the results were TDP1 cell CPT inconclusive and TDP1 cell noCPT -25.4%.
